Experimental findings from ChEMBL document CHEMBL1157539, “Thousands of chemical starting points for antimalarial lead identification” (Nature, 2010) are described below.

Type in all cases: functional
The subject of assay [1] is Plasmodium falciparum. Description: GSK_TCMDC: Inhibition of Plasmodium falciparum 3D7 in whole red blood cells, using parasite LDH activity as an index of growth. Test compounds present at 2uM.
For assay [2], the system named is Plasmodium falciparum. Kind of assay: GSK_TCMDC: Inhibition of Plasmodium falciparum Dd2 in whole red blood cells, using parasite LDH activity as an index of growth. Test compounds present at 2uM.
Assay [3] concerns HepG2. Description: GSK_TCMDC: Percent inhibition of human HepG2 cell line. Test compounds present at 10uM.

Structures are written as SMILES.

As for `NC(=O)c1ccc(-n2cnc3cc(F)ccc32)cc1OCc1ccccc1C(F)(F)F.NC(=O)c1ccc(-n2cnc3ccc(F)cc32)cc1OCc1ccccc1C(F)(F)F`, the Inhibition was 97% in assay [1], 93% in assay [2] and 55% in assay [3].

`COc1ccc(CCNCCCCCNCCc2ccc(Cl)cc2)cc1OC.Cl`: the results for the Inhibition in assay [1], in assay [2] and in assay [3] were 100%, 0% and 32%, respectively.

For `CCNc1cc(C(=O)N[C@@H](Cc2ccccc2)[C@H](O)CN[C@H](C)C(C)(C)C)cc(N2CCCCS2(=O)=O)c1.Cl`, the Inhibition worked out at 95% in assay [1], 41% in assay [2] and 4% in assay [3].

Regarding `CCCCCCCCN1CCN(CCCCCCNc2c3ccccc3nc3ccccc23)CC1.Cl`, the Inhibition in assay [1], in assay [2] and in assay [3] was 100% each time.

`Cc1ccc(C2CCN(CCCCNC(=O)c3ccc(NC(=O)c4ccc(Cl)cc4)cc3)CC2)c(OCC2CC2)c1.Cl`: the values for the Inhibition in assay [1], in assay [2] and in assay [3] were 100%, 95% and 63%, respectively.

With `FC(F)(F)c1cccc(CCNc2nccc(NCc3ccc(Cl)cc3Cl)n2)c1`, the Inhibition in assay [1] turned out to be 97%; in assay [2] it was 59%; in assay [3] it was 8%.

`CC(=NNC(=N)N)C(=O)Nc1ccc(Cl)c(Cl)c1.O=S(=O)(O)O`: the values for the Inhibition in assay [1], in assay [2] and in assay [3] were 100%, 97% and 0%, respectively.

With `O=C(Nc1ccccc1)OCCOc1ccc(CC2SC(=O)NC2=O)cc1` (stereo unspecified), the figures for the Inhibition in assay [1], in assay [2] and in assay [3] were 100%, 0% and 1%, respectively.

For `Cc1cc(-c2cccc3c(C(=O)N4CCc5cc6nccc(N7CCN8CCC[C@H]8C7)c6cc54)cccc23)cc(C)n1.Cl`, the results for the Inhibition in assay [1], in assay [2] and in assay [3] were 97%, 76% and 13%, respectively.

As to `CCCCc1ccc(NC(=O)Nc2ccc3c(c2)CCNCC3)cc1.Cl`, the Inhibition is listed as 95% in assay [1], 43% in assay [2] and 16% in assay [3].

As for `CC(C)Sc1ccc(Cl)cc1CON1C(=N)N=C(N)NC1(C)C.Cl`, the Inhibition in assay [1] was determined as 93%; in assay [2], 90%; in assay [3], 66%.

Turning to `COc1nc2c(CCN3CC[C@H](NCc4cc(C#N)c5c(c4)OCCO5)[C@H](O)C3)ccnc2cc1F`, the Inhibition amounted to 95% in assay [1], 41% in assay [2] and 18% in assay [3].

As to `CC(C)(C)c1cc(C(=O)N2CCN(c3nccnc3C#N)CC2)n(Cc2ccccc2)n1`, the Inhibition came out at 100% in assay [1], 93% in assay [2] and 0% in assay [3].

As to `CCOc1ccc(N2CCN(CCCCNC(=O)c3ccc(NC(=O)c4ccc(Cl)cc4)cc3)CC2)c(OCC)c1`, the Inhibition is listed as 100% in assay [1], 65% in assay [2] and 36% in assay [3].

For the compound `COc1ccc2nccc([C@@H](O)CN3CCC(NCc4ccc5nc[nH]c(=O)c5c4)CC3)c2c1.O=C(O)C(=O)O`, the Inhibition in assay [1] stood at 99%; in assay [2], 4%; in assay [3], 12%.

Regarding `COc1ccc2nccc([C@@H](O)CN3CCC(NCc4ccc5c(c4)OCCO5)CC3)c2c1.O=C(O)C(=O)O`, the values for the Inhibition in assay [1], in assay [2] and in assay [3] were 100%, 92% and 9%, respectively.

For `CC1CC(C)CN(CCCNc2ccc(C(=O)Nc3ccc(C(F)(F)F)cc3)cc2[N+](=O)[O-])C1` (stereo unspecified), the Inhibition came to 100% in assay [1], 99% in assay [2] and 31% in assay [3].

In the case of `Cl.N=C(N)NCCCN(Cc1ccccc1)c1ccccc1`, the Inhibition in assay [1] is on record as 100%; in assay [2], 97%; in assay [3], 0%.

For the compound `O=C(NC(c1ccc(Cl)cc1)c1ccc2cccnc2c1O)c1ccccc1` (stereo unspecified), the Inhibition in assay [1] was found to be 87%; in assay [2], 80%; in assay [3] it was 44%.

In the case of `CCn1c(-c2nonc2N)nc2c(-c3cc4ccccc4s3)ncc(C(=O)N3CCC(N)C3)c21.O=C(O)C(F)(F)F` (stereo unspecified), the Inhibition in assay [1] stood at 98%; in assay [2], 66%; in assay [3], 99%.

Consider `Cc1cc(O)c(-c2ccc(Oc3ccc(F)cc3)cc2)c(C)n1`, for which the Inhibition in assay [1] amounted to 85%; in assay [2], 59%; in assay [3], 0%.

As to `OC[C@H]1CCCN1CC#Cc1cc2c(Nc3ccc(OCc4cccc(F)c4)c(Cl)c3)ncnc2s1`, the Inhibition in assay [1] is listed as 89%; in assay [2], 6%; in assay [3], 13%.

Consider `CC1(C)[C@H]2CC[C@@H](CNc3nc(NCC(=O)Nc4ccc5ccccc5c4)nc(N4CCC(N5CCCC5)CC4)n3)[C@@H]1C2`, for which the Inhibition in assay [1] came to 93%; in assay [2], 20%; in assay [3], 6%.

Consider `COc1cc(NCCCNCc2cn(Cc3cc(Br)cc(Br)c3)c3ccccc23)nc2ccccc12`, for which the Inhibition in assay [1] is given as 100%; in assay [2], 85%; in assay [3], 99%.

As to `NC1CCN(CCNCc2cccc(-c3ccc(-c4nc5cc(F)ccc5[nH]4)cc3)c2)C1.O=C(O)C(F)(F)F` (stereo unspecified), the Inhibition in assay [1] is 99%; in assay [2] it was 4%; in assay [3] it was 8%.

For `O=C(O)C(F)(F)F.O=C1CCCN1CCCNCc1cccc(-c2cccc(-c3nc4cc(F)ccc4[nH]3)c2)c1`, the results for the Inhibition in assay [1], in assay [2] and in assay [3] were 100%, 69% and 6%, respectively.

Turning to `Cc1cnc(NCC2CCCCC2)nc1NCC(=O)Nc1ccccc1.O=C(O)C(F)(F)F`, the Inhibition in assay [1] is given as 90%; in assay [2] it was 51%; in assay [3], 21%.

In the case of `CCCCc1cc(=O)oc2cc(C)cc(OCc3ccccc3F)c12`, the Inhibition is 92% in assay [1], 78% in assay [2] and 8% in assay [3].

As to `O=C(/C=C/c1ccc(C(F)(F)F)cc1)NCCCCCN1CCN(C(=O)Nc2ccc(Cl)cc2)CC1`, the Inhibition worked out at 88% in assay [1], 0% in assay [2] and 37% in assay [3].

Turning to `CCCNC(=O)C1CCN(C(c2ccc(Cl)cc2)c2ccc(Cl)cc2)CC1`, the Inhibition in assay [1] came to 98%; in assay [2], 96%; in assay [3] it was 7%.

Turning to `Cc1nccn1Cc1cc(C(C)(C)C)c(O)c(C(C)(C)C)c1`, the results for the Inhibition in assay [1], in assay [2] and in assay [3] were 99%, 0% and 8%, respectively.

For the compound `Cn1cnc2c(Nc3ccncc3)nc(-c3ccc(OC(F)(F)F)cc3)nc21.O=C(O)C(F)(F)F`, the Inhibition in assay [1] was 100%; in assay [2], 65%; in assay [3], 28%.
